The source of these data is PubChem BioAssay (Tox21).

Assay [1] is described as follows: qHTS assay to identify small molecule antagonists of the thyroid receptor (TR) signaling pathway - cell viability counter screen (AID 743064). Also: nearly all actives have a fitted effect of over 50% in size. Also: potency is read from the fitted curve at half-maximal effect. Put shortly: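 GH3.TRE-Luc cells, 4 h pre-plating; cpd + T3 1 nM final; 37 °C 23.5 h; CellTiter-Fluor 30 min; fluorescence read.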
A short description of assay [2]: qHTS assay to identify small molecule antagonists of the thyroid receptor (TR) signaling pathway (AID 743065). Also: nearly all actives have a fitted effect of over 55% in size. Also: potency is read from the fitted curve at half-maximal effect. Put shortly:
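GH3.TRE-Luc rat pituitary cells carrying two TR response elements driving luciferase were plated for 4 h, given compound plus 1 nM T3 (final), and incubated 23.5 h at 37 C. ONE-Glo luminescence measured reporter inhibition; CellTiter-Fluor fluorescence tracked cytotoxicity.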
Background: Quantitative high-throughput screening tests each substance at several concentrations.

The test system of assay [3] is thyroid hormone receptor (rat, GH3 cells). The assay is described as follows: qHTS assay to identify small molecule agonists of the thyroid receptor (TR) signaling pathway (AID 743066; calls by dose curve).
Assay [4] deals with Estrogen receptor (Homo sapiens) (UniProt P03372). The assay is described as follows: qHTS assay to identify small molecule agonists of the estrogen receptor alpha (ER-alpha) signaling pathway (AID 743075; calls by dose curve; also: potency is read from the fitted curve at half-maximal effect).
Chain of Estrogen receptor (Homo sapiens) (P03372 whole entry, looked up): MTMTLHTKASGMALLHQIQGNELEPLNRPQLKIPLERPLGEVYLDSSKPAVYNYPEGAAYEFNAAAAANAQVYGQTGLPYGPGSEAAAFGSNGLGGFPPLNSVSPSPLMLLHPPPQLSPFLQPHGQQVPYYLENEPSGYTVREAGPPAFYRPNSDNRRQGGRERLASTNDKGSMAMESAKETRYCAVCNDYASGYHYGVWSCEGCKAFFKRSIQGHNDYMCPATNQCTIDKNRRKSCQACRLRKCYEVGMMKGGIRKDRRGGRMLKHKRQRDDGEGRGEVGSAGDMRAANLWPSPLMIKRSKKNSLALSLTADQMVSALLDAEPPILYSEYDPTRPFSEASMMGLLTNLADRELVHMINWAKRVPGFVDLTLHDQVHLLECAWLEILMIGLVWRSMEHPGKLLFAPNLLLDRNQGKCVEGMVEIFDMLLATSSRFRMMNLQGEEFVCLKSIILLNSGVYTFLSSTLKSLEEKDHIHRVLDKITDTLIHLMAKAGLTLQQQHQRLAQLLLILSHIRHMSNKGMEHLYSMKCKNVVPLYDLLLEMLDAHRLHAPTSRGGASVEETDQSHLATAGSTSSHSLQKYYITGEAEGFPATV
Assay [5] shares this target. The assay is described as follows: qHTS assay to identify small molecule agonists of the estrogen receptor alpha (ER-alpha) signaling pathway using the BG1 cell line (AID 743079). Also: nearly all actives have a fitted effect of over 20% in size. Also: potency is read from the fitted curve at half-maximal effect. The note with it: BG1Luc4E2 cells, ERE-luciferase agonist, 22 h; activation: at 70.3 µM (top of the series).
The nature of assay [6]: qHTS assay to identify small molecule antagonists of the estrogen receptor alpha (ER-alpha) signaling pathway using the BG1 cell line (AID 743080; calls by dose curve; also: nearly all actives have a fitted effect of over 25% in size; also: potency is read from the fitted curve at half-maximal effect). The note with it: BG1Luc4E2 ERE-luciferase antagonist mode, luminescence; activity change, negative = inhibition: at 70.3 µM (top of the series). Put shortly:
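Antagonist mode: compounds in DMSO were pinned onto BG1-Luc-4E2 cells alongside 17beta-estradiol agonist, incubated 21.5 h, and ERE-driven luciferase measured with ONE-Glo. Cytotoxicity was multiplexed using CellTiter-Fluor fluorescence.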

A short description of assay [7]: qHTS assay to identify small molecule antagonists of the estrogen receptor alpha (ER-alpha) signaling pathway using the BG1 cell line - cell viability counter screen (AID 743081).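 Also: compound given together with 17beta-estradiol as the ER stimulus; nearly all actives have a fitted effect of over 45% in size.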 Also: potency is read from the fitted curve at half-maximal effect.
The target in the next assay is Aromatase (Homo sapiens) (UniProt P11511). Kind of assay: qHTS assay to identify aromatase inhibitors (AID 743083). Also: nearly all actives have a fitted effect of over 55% in size. Also: potency is read from the fitted curve at half-maximal effect.
Chain of Aromatase (Homo sapiens) (P11511 whole entry, looked up): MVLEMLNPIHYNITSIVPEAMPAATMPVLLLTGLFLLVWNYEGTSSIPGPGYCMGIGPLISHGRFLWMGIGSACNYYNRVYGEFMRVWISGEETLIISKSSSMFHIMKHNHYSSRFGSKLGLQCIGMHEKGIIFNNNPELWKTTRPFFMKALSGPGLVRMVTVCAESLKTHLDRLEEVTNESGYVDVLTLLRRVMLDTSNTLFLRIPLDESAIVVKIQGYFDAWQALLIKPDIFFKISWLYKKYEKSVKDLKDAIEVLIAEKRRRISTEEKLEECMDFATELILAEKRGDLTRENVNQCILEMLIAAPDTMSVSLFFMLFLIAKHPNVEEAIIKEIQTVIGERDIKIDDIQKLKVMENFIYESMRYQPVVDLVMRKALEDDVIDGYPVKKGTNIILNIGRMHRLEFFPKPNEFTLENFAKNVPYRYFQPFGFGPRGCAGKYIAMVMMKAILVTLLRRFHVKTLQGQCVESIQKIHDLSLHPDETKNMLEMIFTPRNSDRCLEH
Assay [8] is described as follows: qHTS assay to identify small molecule antagonists of the estrogen receptor alpha (ER-alpha) signaling pathway - cell viability counter screen (AID 743074; calls by dose curve; also: nearly all actives have a fitted effect of over 45% in size; also: potency is read from the fitted curve at half-maximal effect).
For assay [9], the target named is Estrogen receptor (Homo sapiens) (UniProt P03372). Kind of assay: qHTS assay to identify small molecule antagonists of the estrogen receptor alpha (ER-alpha) signaling pathway (AID 743069; active = well fitted curve in the direction sought with a large enough effect in the signal ratio in the repeat runs, not every such curve was filed as active; inconclusive = weak or mixed curves, or effect the other way; inactive = no such curve, though single readings can be large or run the other way; the % refers to the signal ratio; also: potency is read from the fitted curve at half-maximal effect). Put shortly:
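Screening used a UAS-driven beta-lactamase reporter integrated into HEK293 cells expressing ER-alpha, stimulated with 17beta-estradiol alongside test compounds over 18 hr at 37C; signal came from LiveBLAzer B/G FRET fluorescence.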

Several values for one entry are separate records, joined by “and”; a condition that tells them apart may be missing. Equal values may be shown once. More than one record can exist for a structure, and the calls need not agree. Activity calls are given as the source filed them. Unless noted, calls follow the shape of the dose curve; as a rule, active = well fitted curve in the direction sought with a large enough effect in the repeat runs; inconclusive = weak or mixed curves; inactive = no such curve, though single readings can be large; an effect the other way counts as inactive or inconclusive.

`Cc1ccc2ccc3cccc4ccc1c2c34`: the Potency result in assay [1], in assay [2], in assay [3], in [4], in assay [5] and in [6] was “inactive” throughout. Besides, the Potency result (in assay [7]; in the assay with Aromatase (Homo sapiens)) was “inactive” in each case.
In the case of `Cc1c(C(=O)O)cccc1[N+](=O)[O-]`, the Potency result (in assay [1]; in [2]; in [3]; in [8]; in [7]; with Aromatase (Homo sapiens)) was “inactive” throughout.
On to `CN(C)CCCN1c2ccccc2CCc2ccccc21`, for which the Potency was 5.96 µM (active) in assay [1] and 23.7 µM (active) in assay [2]. For the same molecule, the Potency result (in assay [3]; in assay [8]; in assay [7]; with Aromatase (Homo sapiens)) was “inactive” each time.
Consider `CCCCCCCCCCCCOC(=O)c1cc(O)c(O)c(O)c1`, for which the Potency was 3.05 µM (active) and 2.43 µM (active) in assay [1]; 2.72 µM (active) and 1.93 µM (active) in assay [2]; 19.4 µM [inconclusive] (active) in assay [9]; 49 µM (active) in [8]; 30.5 µM (active) and 27.3 µM (active) with Aromatase (Homo sapiens). Besides, the Potency result in assay [3] is “inactive”.
On to `CCCCCCCCCCCCCCNCCO`, for which the Potency entry in assay [1], in assay [3], in assay [9], in [8], in [4] and in assay [7] was “inactive” throughout. The Potency result in the assay with Aromatase (Homo sapiens) is “inactive”. Also, the Potency in assay [5] is 0.188 µM (active).
For `C[C@@H]1CC[C@H]2C(C)(C)[C@H]3C[C@@]12CC[C@@]3(C)O`, in assay [2], the Potency was 54.4 µM (active). In addition, the Potency result in assay [3], in assay [9], in [8], in [4], in [5] and in assay [7] was “inactive” throughout. Besides, the Potency entry with Aromatase (Homo sapiens) was “inactive”.
Take `CN1[C@@H]2CC[C@H]1CC(OC(=O)C(CO)c1ccccc1)C2` (stereo not given in full): the Potency result (in assay [1]; in assay [8]; in assay [7]; with Aromatase (Homo sapiens)) was “inactive” throughout.
As for `CC(=O)Oc1ccc(C2(c3ccc(OC(C)=O)cc3)C(=O)Nc3ccccc32)cc1`, the Potency result (in assay [1]; in assay [3]; in assay [9]; in assay [8]; in assay [4]; in the assay with Aromatase (Homo sapiens)) was “inactive” in each case. Also, in assay [7], the Potency was 841 nM (active) and 1.19 µM (active).
With `Oc1c(Br)cc(Br)c2cccnc12`, the Potency in assay [1] is 26.6 µM (active); in assay [2], 16.8 µM (active). Also, the Potency result (in assay [4]; in the assay with Aromatase (Homo sapiens)) was “inactive” in each case.
`Cc1c(-c2ccc(O)cc2)n(Cc2ccc(OCCN3CCCCCC3)cc2)c2ccc(O)cc12`: the results for the Potency (in assay [1]; in the assay with Aromatase (Homo sapiens)) were 9.44 µM (active) and 0.0211 µM (active), respectively. In addition, the Potency entry in assay [8] was “inactive”.
Regarding `NCCCC(O)(P(=O)(O)O)P(=O)(O)O`, the Potency result in assay [1], in assay [3], in [8] and in [7] was “inactive” throughout.
On to `N#CSCSc1nc2ccccc2s1`, for which the Potency was 1.54 µM (active) in assay [1], 0.864 µM (active) in assay [2] and 15.4 µM (active) with Aromatase (Homo sapiens). The Potency result in assay [4], in assay [5] and in assay [7] was “inactive” in each case.
For `CC(NCCC(c1ccccc1)c1ccccc1)c1ccccc1` (stereo not given), the Potency in assay [1] is 9.44 µM (active); in assay [8] it was 23.9 µM (active); with Aromatase (Homo sapiens), 29.8 µM (active).
Consider `COc1ccccc1OCCNCC(O)COc1cccc2[nH]c3ccccc3c12` (stereo not given), for which, in [1], the Potency was 29.8 µM (active). In addition, the Potency result (in assay [9]; in assay [8]; in [4]; in the assay with Aromatase (Homo sapiens)) was “inactive” throughout.
On to `NC1(c2ccc(-c3nc4ccn5c(=O)[nH]nc5c4cc3-c3ccccc3)cc2)CCC1`, for which the Potency in assay [1] was 13.3 µM (active); in assay [2] it was 13.3 µM (active); in assay [4], 21.3 µM [activator] (active). The Potency result (in [5]; in [7]; with Aromatase (Homo sapiens)) was “inactive” in each case.
For `CC(=O)Oc1ccc(C2(c3ccc(OC(C)=O)cc3)Oc3ccccc3NC2=O)cc1`, the Potency in [2] was 5.96 µM (active); in [9], 8.49 µM [inconclusive] (active); in assay [4] it was 7.56 µM [inconclusive] (active). Moreover, the Potency result (in assay [3]; in [8]; in assay [7]; with Aromatase (Homo sapiens)) was “inactive” in each case.
Consider `CN1[C@@H]2CC[C@@H]1CC(OC(=O)C(CO)c1ccccc1)C2` (stereo not given in full), for which the Potency entry (in assay [1]; in assay [8]; in [7]; with Aromatase (Homo sapiens)) was “inactive” throughout.
Turning to `Cc1c(C)n(Cc2ccccc2)c2ccc(C(=O)OCCN(C)C)cc12`, the Potency was 7.5 µM (active) in [1] and 10.6 µM (active) in assay [2]. In addition, the Potency entry (in assay [7]; with Aromatase (Homo sapiens)) was “inactive” each time.
On to `O=C1Nc2ccc(Cl)cc2[C@@](C#CC2CC2)(C(F)(F)F)O1`, for which the values for the Potency (in [1]; in [6]; with Aromatase (Homo sapiens)) were 29.8 µM (active), 33.5 µM (active) and 23.7 µM (active), respectively. Besides, the Potency entry in [8], in assay [4] and in [7] was “inactive” in each case.
In the case of `CO[C@H]1C=CO[C@@]2(C)Oc3c(C)c(O)c4c(O)c(cc(O)c4c3C2=O)NC(=O)/C(C)=C\C=C/[C@H](C)[C@H](O)[C@@H](C)[C@@H](O)[C@@H](C)[C@H](OC(C)=O)[C@@H]1C`, the Potency in [1] is 48.9 µM (active); in assay [7], “inactive and 34.6 µM (active)”; with Aromatase (Homo sapiens) it was “inactive and 21.8 µM (active)”. Besides, the Potency result in assay [9], in [8], in [4], in assay [5] and in [6] was “inactive” each time.
With `COc1ccc2sc(C(=O)Nc3nnn[nH]3)c(OC(C)C)c2c1`, the values for the Potency in assay [1], in assay [2] and in assay [6] were 7.66 µM (active), 6.09 µM (active) and 54.3 µM (active), respectively. The Potency result in assay [4] and in [7] was “inactive” throughout.
`Cc1ccc(N)cc1O`: the Potency result in assay [2], in [3], in [9], in [4], in assay [5] and in assay [6] was “inactive” in each case. The Potency result in [7] is “inactive”.
For `O=C(NO)c1ccccc1`, the Potency was 26 µM (active) in assay [1] and 41.2 µM (active) in assay [2]. For the same molecule, the Potency result with Aromatase (Homo sapiens) was “inactive”.
Turning to `O=C1NCN(c2ccccc2)C12CCN(CCCC(c1ccc(F)cc1)c1ccc(F)cc1)CC2`, the Potency in [1] is 3.35 µM (active); in assay [2] it was 5.96 µM (active); in assay [7], 26.6 µM (active).
Take `CN(C)CCOC(c1ccccc1)c1ccccc1` (tested in a mixture with another compound): the Potency in [2] is 61.6 µM (active); in assay [8] it was 49.3 µM (active). Moreover, the Potency entry in assay [3], in [9], in [4], in [5] and in assay [6] was “inactive” each time.
Consider `Cc1oc(-c2ccccc2)nc1CCOc1ccc(C[C@H](Nc2ccccc2C(=O)c2ccccc2)C(=O)O)cc1`, for which the Potency in assay [1] is 27.3 µM (active); in [2], 54.5 µM (active). Further, the Potency entry in [4] and in assay [6] was “inactive” throughout.
`CCCCCCCC/C=C\CCCCCCCC(=O)N(C)CC(=O)O`: the Potency was 30.6 µM (active) in [1] and 61.1 µM (active) in [2]. The Potency result in assay [5], in assay [6] and in assay [7] was “inactive” throughout.
Regarding `CC(C)(C)C1=CC(=O)C=C(C(C)(C)C)C1=O`, the Potency result in assay [1], in assay [3], in assay [9], in [4], in assay [5] and in [6] was “inactive” throughout. Besides, the Potency result in [7] was “inactive”. Also, the Potency with Aromatase (Homo sapiens) is 34.4 µM (active).
For the molecule `CN(C)c1ccc(N=NS(=O)(=O)O)cc1`, the Potency entry in [2] and in assay [3] was “inactive” each time.
As for `CC(C)OC(=O)c1cc(C(=O)OC(C)C)cc([N+](=O)[O-])c1`, the Potency entry in assay [2] and in [3] was “inactive” in each case.
As for `CCCCCCCCCCCCCCCC`, the Potency entry in assay [2], in assay [3], in assay [9], in [8], in [4] and in assay [6] was “inactive” throughout. Also, the Potency entry (in assay [7]; with Aromatase (Homo sapiens)) was “inactive” in each case.
Take `Oc1ccc(-c2ccccc2)c(Cl)c1`: the Potency entry (in assay [1]; in assay [3]; in [8]; in [6]; in assay [7]; with Aromatase (Homo sapiens)) was “inactive” throughout. The Potency was 61.6 µM [inconclusive] (active) in [4] and 54.5 µM (active) in [5].
